These results are taken from PubChem BioAssay (Tox21).

Test [1] is described as follows: qHTS RealTime-Glo MT Cell Viability Assay in HepG2 cells - 40 hour (AID 1224870). Further: nearly all actives have a fitted effect of over 50% in size. The procedure, abridged:
(§1)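 Real-time viability: cells seeded at 600 per well together with NanoLuc and cell-permeant prosubstrate, compounds added after 5 h incubation. Luminescence tracked at 0, 8, 16, 24, 32 and 40 h of exposure.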
In general terms: Quantitative high-throughput screening tests each substance at several concentrations.

Test [2] is described as follows: A CellTox Green Cytotoxicity Assay to monitor cytotoxicity in HEK293 cells - 40 hour (AID 1224871). Further: nearly all actives have a fitted effect of over 45% in size. The procedure, abridged: (§2)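 Each value comes from one timepoint of a single continuous run in which HEK293 cells with CellTox Green were exposed to compound for up to 40 h at 37 C, dye fluorescence rising with cell death.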
Test [3] is described as follows: qHTS RealTime-Glo MT Cell Viability Assay in HEK293 cells - 16 hour (AID 1224872). Further: nearly all actives have a fitted effect of over 50% in size. Further: potency means the concentration at half of the fitted maximal effect. Put shortly:
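HEK293 cells seeded with NanoLuc/prosubstrate reagent, rested 5 h at 37 C, then dosed and kept at 37 C up to 40 h. Nonlytic real-time luminescence from viable cells read at 0, 8, 16, 24, 32 and 40 h.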

The nature of test [4]: qHTS RealTime-Glo MT Cell Viability Assay in HepG2 cells - 8 hour (AID 1224873). Further: nearly all actives have a fitted effect of over 55% in size. The procedure, abridged:
as §1

The nature of test [5]: qHTS RealTime-Glo MT Cell Viability Assay in HEK293 cells - 40 hour (AID 1224874). Further: nearly all actives have a fitted effect of over 50% in size. Further: potency means the concentration at half of the fitted maximal effect. As to conditions: RealTime-Glo luminescence; max response: stronger effect = lower value. Put shortly: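 qHTS format; HEK293 cells with NanoLuc/prosubstrate reagent, 37 C/5% CO2 for 5 h pre-dosing; compounds 23 nL in DMSO; luminescence at each time point reflects viable cells.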
A short description of test [6]: A CellTox Green Cytotoxicity Assay to monitor cytotoxicity in HEK293 cells - 24 hour (AID 1224875). Further: series mostly up to about 77 µM; nearly all actives have a fitted effect of over 45% in size. Put shortly:
as §2

The nature of test [7]: A CellTox Green Cytotoxicity Assay to monitor cytotoxicity in HepG2 cells - 16 hour (AID 1224876). Further: nearly all actives have a fitted effect of over 45% in size. Put shortly:
(§3)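 Continuous culture of HepG2 cells with a membrane-impermeant DNA dye; rising fluorescence marks dead cells. Compound exposure lasted up to 40 h at 37 C, with reads every 8 h from 0 h.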

Test [8] in a line: qHTS RealTime-Glo MT Cell Viability Assay in HepG2 cells - 32 hour (AID 1224877). Further: nearly all actives have a fitted effect of over 55% in size. The procedure, abridged:
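HepG2 cells (600/well) were dispensed with RealTime-Glo reagents, incubated 5 h at 37 °C, then treated with compounds in DMSO for up to 40 h. Nonlytic NanoLuc luminescence reflecting viable cells was read at each stated time point.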

Test [9] can be described thus: A CellTox Green Cytotoxicity Assay to monitor cytotoxicity in HepG2 cells - 24 hour (AID 1224878). Further: nearly all actives have a fitted effect of over 45% in size. The procedure, abridged:
as §3

Test [10] can be described thus: A CellTox Green Cytotoxicity Assay to monitor cytotoxicity in HepG2 cells - 40 hour (AID 1224879). Further: nearly all actives have a fitted effect of over 40% in size. Further: potency means the concentration at half of the fitted maximal effect. Put shortly:
as §3

SMILES strings stand for the structures. Where “and” joins values, the source holds several entries; their conditions need not be identical. Identical values can stand only once. Records with an inconclusive call do not appear. Unmarked numbers belong to inactive results. Calls of active or inactive are those of the source. The call rests on the fitted dose curve; in most records, active means well fitted curve in the direction sought with a large enough effect in the repeat runs; inconclusive means weak or mixed curves; inactive means no such curve, though single readings can be large; an effect the other way counts as inactive or inconclusive.
On the % scale 0 is the no-effect control and ±100 the full control effect.

For `CC(=O)Nc1ccc(C(=O)O)cc1`, the Potency result in test [1], in [2], in test [3], in [4], in [6] and in test [7] was “inactive” in each case. Moreover, the Potency entry in test [8], in test [9] and in test [10] was “inactive” throughout. The max response in test [5] is 0.373% and -0.782%.
For the compound `O=c1c(-c2ccc(O)cc2)coc2cc(O)ccc12`, the Potency result in test [1], in test [2], in test [3], in [4], in test [6] and in test [7] was “inactive” each time. Besides, the Potency entry in test [8], in test [9] and in test [10] was “inactive” in each case.
Regarding `Cc1cc(Cc2ccc(N)c(C)c2)ccc1N`, the Potency entry in test [1], in test [2], in [3], in [4], in test [6] and in test [7] was “inactive” throughout. Moreover, the Potency result in test [8], in test [9] and in test [10] was “inactive” throughout. Besides, the max response in test [5] is -20.5% and -29%.
Regarding `CC(C)NCC(O)COc1cccc2ccccc12` (stereo not drawn), the Potency entry in [1], in test [2], in test [3], in test [4], in [6] and in test [7] was “inactive” each time. Moreover, the Potency entry in [8] and in test [9] was “inactive” in each case.
As to `O=C(O)c1cc(-c2ccccc2)nc2ccccc12`, the Potency result in test [1], in test [2], in test [3], in [4], in test [6] and in test [7] was “inactive” each time. Besides, the Potency result in test [8], in test [9] and in [10] was “inactive” each time. In addition, the max response in [5] was -1.75% and 4.47%.
As for `CCCCCC/C=C/CCCCCCCC(=O)O`, the Potency result in test [1], in test [2], in test [3], in test [4], in test [6] and in test [7] was “inactive” each time. In addition, the Potency result in [8], in test [9] and in test [10] was “inactive” each time. The max response in test [5] was 2.68% and -1.87%.
Consider `NCc1cccc(CN)c1`, for which the Potency result in test [1], in [3], in [4], in test [7], in test [8] and in [9] was “inactive” throughout. Besides, the Potency entry in [10] is “inactive”. In test [5], the max response is -20.2% and 8.99%.
As for `Cc1cc(O)c2c(c1)C(=O)c1cc(O)cc(O)c1C2=O`, the Potency result in [1], in test [2], in test [3], in test [4], in test [6] and in [7] was “inactive” each time. The Potency entry in test [8], in test [9] and in test [10] was “inactive” each time.
With `CCOC(=O)C1OC1c1ccccc1` (stereo not drawn), the Potency entry in [1], in [2], in test [4], in [6], in [7] and in test [8] was “inactive” in each case. For the same compound, the Potency entry in test [9] is “inactive”.
For the compound `Oc1c(Cl)cc(Cl)c(Cl)c1Cl`, the Potency entry in [1], in test [2], in [4], in test [6], in [7] and in test [8] was “inactive” throughout. The Potency entry in [9] and in test [10] was “inactive” each time.
With `CCC(=O)O`, the Potency entry in test [1], in test [2], in [3], in test [4], in test [6] and in test [7] was “inactive” each time. The Potency result in [8], in [9] and in test [10] was “inactive” throughout. For the same compound, the max response in test [5] is 12.8% and 8.4% and 13%.
Consider `CC(=O)[C@@]1(O)CC[C@H]2[C@@H]3CCC4=CC(=O)CC[C@]4(C)[C@H]3CC[C@@]21C`, for which the Potency result in [1], in test [2], in test [3], in test [4], in test [6] and in [7] was “inactive” each time. In addition, the Potency result in [8], in [9] and in test [10] was “inactive” each time.
As for `C[C@@H]1O[C@@H](OC[C@H]2O[C@@H](Oc3c(-c4ccc(O)c(O)c4)oc4cc(O)cc(O)c4c3=O)[C@H](O)[C@@H](O)[C@@H]2O)[C@H](O)[C@H](O)[C@H]1O`, the Potency entry in test [1], in test [2], in test [3], in test [4], in test [6] and in test [7] was “inactive” in each case. Besides, the Potency entry in [8], in test [9] and in test [10] was “inactive” in each case. Further, in test [5], the max response is -1.83% and 0.783%.
`CS(=O)(=O)c1ccc([C@@H](O)[C@@H](CO)NC(=O)C(Cl)Cl)cc1`: the Potency result in test [1], in test [2], in test [3], in test [4], in test [6] and in test [7] was “inactive” in each case. For the same compound, the Potency result in [8], in test [9] and in test [10] was “inactive” in each case. In addition, in test [5], the max response was 13.1% and 7.93%.
Consider `O=C(Cl)c1c(Cl)c(Cl)c(C(=O)Cl)c(Cl)c1Cl`, for which the Potency result in test [1], in test [2], in [3], in test [4], in test [6] and in test [7] was “inactive” in each case. The Potency entry in test [8], in test [9] and in test [10] was “inactive” each time. The max response in [5] is 8.71% and 13.6%.
As to `OC[C@@H](O)[C@H](O)[C@H](O)[C@@H](O)CO`, the Potency entry in [1], in test [2], in test [3], in [4], in test [6] and in test [7] was “inactive” in each case. The Potency entry in [8], in test [9] and in [10] was “inactive” in each case. The max response in [5] was 7.24% and 7.63%.
`CN(C)c1ccc(C(=N)c2ccc(N(C)C)cc2)cc1`: the Potency was 5.43 µM (active) in [3]; 2.42 µM (active) and 2.97 µM (active) in test [5]; 4.31 µM (active) and 18.8 µM (active) in test [10]. Besides, the Potency entry in [6], in test [7] and in test [9] was “inactive” each time.
With `CCCCC(CC)C(=O)OCCOCCOCCOC(=O)C(CC)CCCC` (stereo not drawn), the Potency entry in test [1], in test [2], in test [4], in test [6], in [7] and in test [8] was “inactive” throughout. Moreover, the Potency result in test [9] and in test [10] was “inactive” each time. For the same compound, in [5], the max response was -28.2%.
Consider `CC1=C(CC(=O)O)c2cc(F)ccc2/C1=C\c1ccc(S(C)=O)cc1` (stereo not drawn), for which the Potency result in [1], in [2], in test [3], in test [4], in test [6] and in test [7] was “inactive” throughout. Besides, the Potency result in test [8], in test [9] and in test [10] was “inactive” in each case. Also, in test [5], the max response is 14% and 12.3%.
For `C=CC(=O)OCCCCCCCC(C)C`, the Potency result in test [1], in test [2], in test [3], in test [4], in [6] and in [7] was “inactive” throughout. Moreover, the Potency result in test [8], in [9] and in test [10] was “inactive” each time. Besides, the max response in [5] was 4.58% and 25.2%.
Take `NC(=O)NNc1ccccc1`: the Potency entry in test [1], in test [2], in [3], in test [4], in test [6] and in test [7] was “inactive” throughout. For the same compound, the Potency result in test [8], in [9] and in test [10] was “inactive” in each case. Besides, the max response in [5] is 15.8% and 8.69%.
